Hits are enriched below; roughly 15% of the tested compounds scored in any of these assays.
Pf growth 48h: inhibits P. falciparum growth in the first generation, 48 h. P. falciparum luciferase growth in erythrocytes, 48 h. Potency, µM (series often up to 28.7 µM), without a hit: at the top dose activity change, negative = inhibition, usual class: inhibitors. 310,000 tested, 5.9% active. AID 504832; note: potency is the fitted concentration of half-maximal effect; % is set by controls: 0 for no effect and ±100 for the full control effect
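First compound was added to culture medium, then infected red cells at 0.1% parasitemia and 2% hematocrit (final). After incubation at 37 C under 5% CO2, luciferase detection reagent was dispensed and light output recorded.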
HCV inhibitor: inhibitors of hepatitis C virus infection; Huh7.5.1 HCVcc-Cre infection, luciferase reporter, 44 h; Potency, µM (series often up to 41.8 µM), inactives show top-dose activity change, negative = inhibition, hits mostly inhibitors; 340,000 tested, 3.4% active; note: potency is the fitted concentration of half-maximal effect; % is set by controls: 0 for no effect and ±100 for the full control effect
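Compounds are dispensed onto cells plated 4 h earlier at 1,000 per well, with HCVcc-Cre virus (about 0.5 moi) added next. Following 44 h of culture, luminescent signal is measured for 15 sec after 15 min with substrate at room temperature.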
Sm TGR inh: S. mansoni TGR enzyme inhibition | purified TGR, DTNB reduction, TNB absorbance 405 nm | Potency, µM (doses to about 114 µM), without a hit: at the top dose activity change, negative = inhibition, usual class: inhibitors | 360,000 tested, 3% active; note: potency is the fitted concentration of half-maximal effect; % is set by controls: 0 for no effect and ±100 for the full control effect; nearly all actives have a fitted effect of over 60% in size
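TGR 20 nM + NADPH 100 uM (dispensed conc.), cpd preinc 15 min RT; start with NADPH (500 uM addition) then DTNB (15 mM addition). Kinetic TNB absorbance, 405 nm filter. Four-parameter Hill fit across titration.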
SARS PLP yeast: inhibitors of SARS-CoV papain-like protease in yeast; AID 485353; S. cerevisiae expressing SARS-CoV PLpro, growth rescue; 330,000 tested, 0.19% active; Potency, µM (top dose mostly 32.9 µM), for inactives: top-dose activity, positive = growth rescue, most hits filed as activators; calls by dose curve; note: potency is the fitted concentration of half-maximal effect; 0% is about no effect; nearly all actives have a fitted effect of over 55% in size
HCMV inh: inhibitors of human cytomegalovirus; HFF cells, HCMV-luciferase reporter, 72 h; active compounds read low; 410,000 tested, 4.5% active; activity change, negative = inhibition, % at 57.5 µM; AID 1259415; in the data active = activity change below about -60%; inconclusive = no clear call, values can overlap the other calls; inactive = above about -39%; note: % is set by controls: 0 for no effect and ±100 for the full control effect
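Two compound doses tested in HFFs infected with HCMV-luciferase, MOI 1 PFU/cell, 72 h at 37C. Lysate luminescence read with OneGlo; data normalized against buffer-only and 10uM Salinomycin inhibitor controls.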
Pf growth 96h: P. falciparum growth inhibition at 96 hours; P. falciparum luciferase reporter growth, 96 h; Potency, µM (titrated, usually from 28.7 µM), for the others: top-dose activity change, negative = inhibition, usual class: inhibitors; 320,000 tested, 6.9% active; note: potency is the fitted concentration of half-maximal effect; % is set by controls: 0 for no effect and ±100 for the full control effect
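Plates of compound plus infected erythrocytes (2% hematocrit, 0.05% parasitemia final) incubate 96 hours, 37 C, 5% CO2. Detection reagent added; reduced luminescence from the parasites' luciferase reporter flags inhibition.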
* marks the source's active call; other numbers are inactive results; ? = inconclusive; / = no result given; [ ] = dose if it differs, or a comment. Unless noted, calls come from the whole dose curve; as a rule, active = well fitted curve in the direction sought with a large enough effect; inconclusive = small, poorly fitted or top-dose-only effect, or another doubt; inactive = no such curve, though single readings can be large; an effect the other way counts as inactive or inconclusive.

SMILES | Pf growth 48h | HCV inhibitor | Sm TGR inh | SARS PLP yeast | HCMV inh | Pf growth 96h
Cc1ccc(-c2cc3cccc[n+]3cc2-c2ccc(C)cc2)cc1 | 0.41µM* | ? | -5% | -36% | -98* | ?
N#C/C(=C\c1c(Oc2ccccc2F)nc2ccccn2c1=O)C(=O)NC1CCS(=O)(=O)C1 (stereo unspecified) | ? | 10% | 1% | 0% | 127 | 9.3µM*
COc1ccc(OC)c2[nH]c(=O)c(CCNC(=O)c3cc4ccccc4o3)cc12 | 8.3µM* | ? | 6% | -7% | 11 | 5.2µM*
C#CCOc1ccc(/C=C2\SC(=S)N(Cc3cccnc3)C2=O)cc1 | ? | -8% | -5% | -15% | -73* | 25%
COc1ccc(S(=O)(=O)Nc2cc(C(C)C)c(O)cc2C)cc1 | -13% | ? | -16% | -2% | -39 | 5%
O=C(NC(=S)Nc1ccccc1N1CCCC1)c1cccc(F)c1 | ? | -11% | 1% | 0% | 102 | 7%
COc1cc(CN2CC(=O)N(c3ccc(C)c(C)c3)C2=S)cc(OC)c1OC | 1µM* | ? | -1% | -6% | -15 | 13%
COc1cc(/C=C/C(=O)c2ccc(NS(=O)(=O)c3ccc(C)cc3)cc2)cc(OC)c1O | 12µM* | ? | -18% | -5% | -101* | ?
CSC1=NCCN1C(=O)Cc1ccc(F)cc1 | / | 9% | -7% | 1% | -13 | 9.3µM*
CSc1cccc(NC(=O)/C=C/c2ccccc2)c1 | 119% | ? | 2% | -14% | 15 | 10µM*
O=C(c1ccc2c(c1)N(Cc1ccccc1)C(=O)c1ccccc1S2(=O)=O)N1CCN(c2ccccc2)CC1 | / | / | -1% | / | -24 | /
C/C(=C\COc1ccc2ccc(=O)oc2c1)CC[C@@H](O)C(C)(C)O | 69% | -7% | 2% | -1% | 57 | 39%
CCCCN(CC)CCCNC(=S)Nc1ccc2nc3n(c(=O)c2c1)CCCCC3 | 1% | -30% | -27% | 12% | ? | -5%
COCCCNc1ncnc2c1sc1nc(-c3ccco3)c3c(c12)CC(C)(C)OC3 | ? | ? | 16µM* | 0% | 57 | ?
CCc1nn(CC(=O)N2CCCCC2)c(=O)c2cc3sccc3n12 | / | / | -1% | / | ? | /
Cc1cc(C)c(C(=O)N2CCCC(N3CCN(c4ccc(F)cc4)CC3)C2)o1 (stereo unspecified) | ? | ? | 4% | 0% | -69* | 7%
CCOC(=O)CN(C(=O)CSc1nnc(CNc2ccc(F)cc2)n1C)c1ccccc1 | ? | 10% | 4% | 0% | -20 | /
COc1ccc(-n2ncc3c2CC(C)(C)CC3NC(=O)c2cn[nH]c2)cc1 (stereo unspecified) | 4% | 27% | 0% | 1% | 14 | -21%
CN(NC(=O)/C=C/C(=O)O)c1ncc(C(F)(F)F)cc1Cl | ? | 4% | 20µM* | -9% | 3 | -24%
CCN(C(=O)CN(C)S(=O)(=O)c1ccc2c(c1)c(=O)n(C)c(=O)n2C)c1ccc(OC)cc1 | / | / | -1% | / | -25 | /
CCN(CC)S(=O)(=O)c1ccc2[nH]cc(C(=O)NCCN3CCCCCC3)c(=O)c2c1 | 1.9µM* | -10% | -15% | -2% | -17 | 209%
CCC(CC)c1nnc(NC(=O)C2=NNC(=O)CC2)s1 | 14%[5.75 µM] | 20% | -2% | -2% | -31 | 21%
CC(=O)c1ccc(NC(=O)Nc2sc(NS(=O)(=O)c3ccccc3)nc2C)cc1 | ? | 17% | 35µM* | 2% | 3 | 31%
CCOC(=O)CN1CC23C=CC(O2)C(C(=O)Nc2ccc(C(C)=O)cc2)C3C1=O (stereo unspecified) | -1% | -23% | 0% | 7% | 51 | 12µM*
C#Cc1ccc([C@H]2C=C(C(=O)N3CCN(Cc4ccccc4)CC3)O[C@@H](OCC)[C@@H]2CCCO)cc1 | ? | -8% | ? | 0% | 15 | 10µM*
SMILES | Pf growth 48h | HCV inhibitor | Sm TGR inh | SARS PLP yeast | HCMV inh | Pf growth 96h
Cc1ccc(CCNC(=O)C2CC(c3cc(C(F)(F)F)cc(C(F)(F)F)c3)=NO2)cc1 (stereo unspecified) | 6% | 16% | 26% | 4% | -28 | ?
CCOc1ccc(NC(=O)CSc2nnc(Cn3cnc4ccccc43)n2C)cc1 | -21% | -10% | -8% | 5% | 32 | 2.3µM*
COc1ccc(-n2nnnc2S(=O)(=O)Cc2ccc(C(=O)O)cc2)cc1 | ? | -15% | 13µM* | -16% | -18 | 25%
COc1cccc(-c2nc(C(=O)NCC3CCCO3)cc3c2[nH]c2ccccc23)c1 (stereo unspecified) | ? | 11µM* | 10% | -30% | -18 | 8.3µM*
c1ccc(-c2cnnc(N3CCOCC3)n2)cc1 | 33% | -20% | 3% | 15% | 25 | -14%
COC(=O)[C@@H]1Cc2c([nH]c3ccccc23)C(C)(C)N1C(=O)CCl | 12µM* | 1µM* | 32µM* | -2% | -99* | ?
O=C(c1ccc(-c2nnc(Nc3cccc(Cl)c3)c3ccccc23)cc1)N1C[C@H]2C[C@H](C1)c1cccc(=O)n1C2 | 13µM* | -27% | 4% | 7% | -12 | 6.6µM*
COc1ccc(C(=O)N(C)[C@H]2C[C@H]3c4[nH]c5ccccc5c4CCN3C[C@H]2[C@H](C)O)cc1 | / | / | / | / | 49 | /
Oc1c(C(c2ccccc2F)N2CCC3(CC2)OCCO3)sc2nc(-c3ccco3)nn12 (stereo unspecified) | / | / | 15% | / | 11 | /
COc1ccc(CCNC(=O)c2ccc(CS(=O)(=O)c3ccc(Cl)cc3)o2)cc1OC | -48% | 13µM* | -29% | 2% | ? | 10µM*
O=C(Oc1ccc2ccccc2c1)c1ccco1 | 1% | 13% | 7% | -4% | 36 | -9%
Cc1ccc(C2=C(CC(=O)O)C(=O)CC2)cc1 | 22% | 16% | -19% | -8% | 27 | 4.7µM*
CC(C)(C)c1cc(C(=O)CCN2CCOCC2)cc(C(C)(C)C)c1O | 34% | -23% | 3.5µM* | -9% | -77* | ?
O=C(Nc1ccc(OC(F)(F)F)cc1)C1CCN(S(=O)(=O)c2cccs2)CC1 | / | / | 2% | / | -88* | /
Cc1c(C(=O)NC(C)C)c(-c2ccccc2)nn1-c1ccccc1 | -5% | 14% | 6% | 8% | -30 | -25%
CC(/C=N/n1c(-c2ccncc2)n[nH]c1=S)=C\c1ccco1 | 75% | -26% | 32µM* | 1% | ? | 4%
COc1ccccc1CNC(=O)COc1cc(=O)n(C)c2ccccc12 | / | / | 0% | / | 3 | /
O=S(=O)(c1ccc(Br)cc1)c1nnn2c1nc(NCc1cccs1)c1sccc12 | / | / | 7% | / | 10 | /
Cc1cc(C)c(Cn2c3ccccc3c3cnn(CC(=O)NC4CCC(C)CC4)c(=O)c32)c(C)c1 (stereo unspecified) | / | / | 0% | / | -3 | /
